Reference: paper PMC12136788
Whole data set: some 5,800 sequences, median “enrichment r” near 0.68, cut for the highest 2% near 11. These entries were drawn from the full list.

T1: UNK ZnF1-6 (called full-length) (human, UniProt Q9C0B0 30-357)
T1 sequence: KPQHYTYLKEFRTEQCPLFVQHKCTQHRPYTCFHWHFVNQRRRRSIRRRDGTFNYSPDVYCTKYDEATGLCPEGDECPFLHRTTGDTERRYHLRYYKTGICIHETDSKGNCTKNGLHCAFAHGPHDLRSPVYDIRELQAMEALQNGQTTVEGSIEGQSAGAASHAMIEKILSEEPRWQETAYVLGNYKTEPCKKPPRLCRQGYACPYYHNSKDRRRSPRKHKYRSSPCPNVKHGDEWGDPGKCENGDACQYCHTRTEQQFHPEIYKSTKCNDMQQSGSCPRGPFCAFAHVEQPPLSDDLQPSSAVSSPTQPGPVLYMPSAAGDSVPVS

B1: ENSG00000198589:be:win_3501|CDS|ENSG00000198589|bound_else_gene|NA|bound_elsewhere_windowed (ssRNA)
RNA: GGGAGUUCUACAGUCCGACGAUCUGAUACUGAAACUCAAGAUUCUAAAGAUUCUGGAAUUCAGACUAUGACAGCAUCAGGGUCUUCAGCUAUGUCACCAGAAACUACUGUUUCCCAAAUAGCUGUAGAAUCAGACCUUGGUCACAACAGAGGAUUGAGCAUCA
B2: chr5:136975339:136975545:-|3pUTR|ENSG00000152377|msi1|total|mutant (ssRNA)
RNA: GGGAGUUCUACAGUCCGACGAUCAGAGCCCAUCAAAUCCUGAGUGUCAGUUUGUUGUCCCUAUUGCCGAUGAAACCGUGAUGCCGCAAAAACCCCGUAAAUUCUGAAUGCUUUUCCACGCCGACUUAUCUGGAAUGUGAACACCAACAGAGGAUUGAGCAUCA
B3: chr3:124966548:124966651:-|3pUTR|ENSG00000173706|unk|total|mutant (ssRNA)
RNA: GGGAGUUCUACAGUCCGACGAUCAGGAAGAAUGCAAAGUUCAGUAUUUCAAUACUUUGUAUUUUACUUGAAAUUACCCUCCGCCGCAUCUUUUUUUUCCUGUCUGAAAGCUUUUGUGUGGAUGAGAAGGGACAUUUCAUUUCCCAACAGAGGAUUGAGCAUCA
B4: ENSG00000124766:be:win_801|CDS|ENSG00000124766|bound_else_gene|NA|bound_elsewhere_windowed (ssRNA)
RNA: GGGAGUUCUACAGUCCGACGAUCCUCGGCCUCCGCCUCCUCGGCAGCCUCGGCCUCCGCAGCGCUCGCGGCCCCGGGCAAGCACCUGGCGGAGAAGAAGGUGAAGCGCGUCUACCUGUUCGGCGGCCUGGGCACGUCGUCGUCCAACAGAGGAUUGAGCAUCA
B5: ENSG00000101945:stop:overlap|stop_codon|ENSG00000101945|stop_codon|NA|stop_codon (ssRNA)
RNA: GGGAGUUCUACAGUCCGACGAUCAGAAGCGGGUCCGUAUUGAAUGCAAGUGUGGGACUGAGUCCUGCCGCAAAUACCUCUUCUAGCCCUUAGAAGUCUGAGGCCAGACUGACUGAGGGGGCCUGAAGCUACAUGCACCUCCCCCAACAGAGGAUUGAGCAUCA
B6: chr12:24812577:24812678:-|3pUTR|ENSG00000060982|msi1|FALSE|unique (ssRNA)
RNA: GGGAGUUCUACAGUCCGACGAUCAUCCAAAGGAGCUUUUUCCUUAUUCUGUCAAGCAUUGAGAUCUUCUUCAGCUUUCAAUGUAGUUGCUAAAUACAAAUAAUGCUACUAGGUAGUGACUAAAUAUAGCAAACACUUCAUCAGCAACAGAGGAUUGAGCAUCA

These binders were tested against T1, UNK ZnF1-6 (called full-length) (assay: nsRBNS (natural sequence RNA bind-n-seq); RBNS binding buffer (assumed for nsRBNS): 25 mM Tris pH 7.5, 150 mM KCl, 3 mM MgCl2, 0.01% Triton X-100, 500 ug/ml BSA, 20 U/ml SUPERase-In, 4 C; UNK is unkempt and MSI1 is Musashi-1; names of the RNAs are library labels; protein concentration not given here; high values mean tight binding).
With B1 the binding signal was 0.311 enrichment R. For B2, the binding signal was 0.528 enrichment R. B3 gave a binding signal of 0.473 enrichment R. B4 gave a binding signal of 0.655 enrichment R. For B5, the binding signal was 0.806 enrichment R. In the case of B6, the binding signal is reported as 0.559 enrichment R.
